From PubChem BioAssay AID1578 (Sanford-Burnham Center for Chemical Genomics, 2009)
About 3,000 (1%) of roughly 290,000 compounds were called active. The entries come from a sample that favours actives as a whole. Values without a mark were called inactive. Rule as the data show it: active = inhibition mostly above about 36% (no sharp cut-off); inactive = mostly below about 34%.

assay: inhibition of NOD1-driven NF-kB reporter – cell-based, luminescence, uHTS, primary screen (AID 1578); details: NOD1-driven NF-kB luciferase reporter cells, at 4 µM, stronger effect = higher value;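 also: HEK-293T reporter cells stimulated with the NOD1 agonist gamma-tri-DAP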

| SMILES | inhibition |
| --- | --- |
| Cc1noc(C)c1S(=O)(=O)N1CCCC(C(=O)c2cccc(OC(C)C)c2)C1 (centres undefined) | 4.9% |
| CC(=O)Oc1ccc(N2C(=O)C3C4C=CC(CO)(O4)C3C2=O)cc1 (centres undefined) | -9.3% |
| CN(C)Cc1nc2c([nH]1)c(=O)n(C)c(=O)n2C | 1.7% |
| ClCc1nc2ccccc2c2ccccc12 | 64.7% (active) |
| Clc1ccccc1N1CCN(c2ncnc3nc[nH]c23)CC1 | -13.5% |
| COc1ccccc1N=Nc1ccc(O)c2ncccc12 | -11.7% |
| O=C(NC1CC1)C1CCN(C2CCN(C(=O)/C=C/c3cccc(F)c3F)CC2)CC1 | -10.9% |
| COc1ccccc1NC(=O)CCCN1C(=O)C(c2ccccc2)Oc2cccnc21 (centres undefined) | -2.8% |
| C/C(O)=c1/ccc2cccc3nc(C)nc1c23 | -3.6% |
| N#Cc1c(-c2ccccc2)nc(SCc2cccc(Cl)c2)[nH]c1=O | 18.9% |
| Cc1ccc2occ(/C=N/NC(=O)c3ccccc3Br)c(=O)c2c1 | 29.9% |
| Cc1cc(C)cc(NC(=O)COc2ccc(C(=S)N3CCOCC3)cc2)c1 | -14.5% |
| Cc1ccc2[nH]c3c(c2c1)CCCC3NC(=O)CCl (centres undefined) | 70% (active) |
| Cc1ccc2nc(Cl)c3nnnn3c2c1 | 83.8% (active) |
| CCOc1ccc(S(=O)(=O)N(C)c2ccc(OCC(=O)NCCc3ccc(OC)cc3)cc2)cc1 | -14% |
| COc1ccc(C2c3[nH]c4ccccc4c3CCN2CCCn2cccn2)c(C)c1C (centres undefined) | -26.9% |
| Cc1csc(NC(=O)c2cc3c(s2)CCCCC3)n1 | 73.7% (active) |
| O=C(Nc1ccccc1Cl)c1ccc2ccccc2c1 | -11.1% |
| Cc1ccc(Nc2nc(CSc3nnc(-c4cccnc4)n3-c3ccccc3F)cs2)cc1 | 18.9% |
| CC1CCN(C(=O)c2ccccc2NC(=O)c2cccc(S(=O)(=O)N(C)C)c2)CC1 | -46.2% |
| CCOC(=O)C1CCCN(CCC(=O)Nc2cccc(C)c2)C1 (centres undefined) | -37.8% |
| O=C(Nc1cccc(C(=O)O)c1)Nc1ccc2c(c1)OCO2 | 74.1% (active) |
| COc1ccc(NC(=O)CSc2ccc(-c3sc(C)nc3C)nn2)cc1 | -17.2% |
| Cc1cc(/C=C2\SC(=Nc3ccc(F)cc3)NC2=O)c(C)n1-c1ccc(S(N)(=O)=O)cc1 | -10.7% |

| SMILES | inhibition |
| --- | --- |
| CCN(CC)C(=S)NC(=O)c1ccc(F)cc1 | -25% |
| CN(C)c1nc(/C=C(\C#N)C(N)=O)c(Cl)n1-c1ccc(F)cc1 | -6.6% |
| Cn1c(=O)c2c(nc(N/N=C/c3ccc(OC(=O)c4ccco4)cc3)n2Cc2ccc(F)cc2)n(C)c1=O | 33.2% |
| COc1ccccc1N=c1oc2c(OC)cccc2cc1C(=O)NCc1ccco1 | -182% |
| CCN(CC)c1ccc(S(=O)(=O)N2CCOCC2)cc1NC(=O)CN1CCN(Cc2ccccc2)CC1 | -3.8% |
| CC(=O)N1c2ccccc2C(C)(c2ccccc2)CC1(C)C (centres undefined) | 0.7% |
| CC(C)c1ccc(C(=O)NCc2ccc(Cl)cc2)cc1 | -22.8% |
| O=C(CCn1c2c(c3ccccc31)CCCC2)NNC(=O)c1ccccc1Cl | -15.4% |
| O=C(CC1C(=O)NCCN1Cc1ccc(-c2ccccc2)cc1)NCCCn1ccnc1 (centres undefined) | -4.4% |
| CC(=O)Nc1ccc(NC(=O)Cc2ccc(-c3ccccc3)cc2)cc1 | -16.2% |
| O=C(CCC(=O)NC1CCCCCCC1)Nc1nnc(C(F)(F)F)s1 | 4.2% |
| CCOC(=O)c1c(C)[nH]c(C)c1S(=O)(=O)N(C)CC(=O)NCc1cccc(Br)c1 | -19.6% |
| CCOC(=O)c1cnc(Nc2nc3ccccc3o2)nc1CSC(=S)N(CC)CC | -23% |
| COc1ccccc1CNCc1cccc(Oc2ccccc2)c1 | -7.9% |
| Cc1cc(Cl)c(S(=O)(=O)N2CCCC2)cc1OCC(=O)NC1CCCCC1 | 28.5% |
| COc1ccc([C@@H]2[C@@H]3C(=O)N(C(C)(C)C)C(=O)[C@@H]3[C@]3(Cc4ccc(Cl)cc4)C(=O)N(c4cccc(C)c4)C(=O)N23)cc1 | 13.2% |
| COc1cccc(-c2nc(-c3ccncc3)no2)c1 | -5.3% |
| COc1ccc(C(=O)/C(C#N)=N/Nc2ccccc2[N+](=O)[O-])cc1 | 42.9% |
| CC1=Nc2cc(C(=O)NCC3CCCO3)ccc2Sc2ccc(Br)cc21 (centres undefined) | 8.4% |
| CC(=O)Nc1ccccc1C(F)(F)F | 5.2% |
| CCC1Oc2ccc(C)cc2N(CC(=O)NCCN2CCOCC2)C1=O (centres undefined) | -21% |
| Cc1c(/C=N/NC(N)=O)c2ccccn2c1C(=O)c1ccc(F)cc1 | 15.7% |
| CCC(=O)NCCc1nc2cc(NC(=O)COc3ccccc3)ccc2n1C | -21.6% |
| Cc1ccc2nc(N3CCN(S(=O)(=O)c4ccc(C)c(Cl)c4)CC3)c(C#N)cc2c1 | -0.6% |

| SMILES | inhibition |
| --- | --- |
| CN(C)S(=O)(=O)c1ccc(Oc2ccccc2)cc1 | -4.6% |
| NC(=O)C1(N2CCCCC2)CCN(C(=S)Nc2ccc(S(N)(=O)=O)cc2)CC1 | -18.7% |
| COc1ccccc1-c1noc(-c2cc(OC)c(OC)c(OC)c2)n1 | -24% |
| CCc1ccccc1NC(=O)CCc1c(C)nn(-c2ccc(N3CCOCC3)nn2)c1C | 20.1% |
| OCCC1CN(Cc2cccc3nonc23)CCN1C1CCCCC1 (centres undefined) | -25.9% |
| CC1=C(C)C(=O)C(N2CCOCC2)=CC1=O | -11.2% |
| COc1ccc(NC(=S)Nc2ccc(N)c([N+](=O)[O-])c2)cc1 | -69.8% |
| O=C(Cc1c(Cl)cccc1Cl)Nc1ccncc1Cl | 5.2% |
| Nc1nc2ccccc2n1C(=O)c1ccccc1 | -26.6% |
| CCOC(=O)Cc1csc(NC(=O)c2sc3nc4cc(C)ccc4cc3c2N)n1 | -55.6% |
| CCOC(=O)C1CCCN(Cc2cn[nH]c2-c2ccc(F)cc2F)C1 (centres undefined) | -31.8% |
| COCCn1c(=S)[nH]c2cc(C(=O)N3CCN(c4cccc(Cl)c4)CC3)ccc2c1=O | 13.3% |
| COCCn1c(SCC(=O)Nc2ccccc2C(F)(F)F)nc2ccccc2c1=O | -11.7% |
| COc1c(C)cc(C(=O)C2CCCN(S(=O)(=O)c3c(C)noc3C)C2)cc1C (centres undefined) | 48.6% (active) |
| O=c1cc(NS(=O)(=O)c2ccccc2)nc(SCc2ccc(Cl)cc2)[nH]1 | -1.1% |
| COCCn1c(=NC(=O)/C=C/c2ccccc2Cl)sc2cc(NC(C)=O)ccc21 | 85% (active) |
| COC(=O)c1ccccc1NC(=O)NCc1ccccn1 | -25.3% |
| COc1ccccc1N(C(=O)c1snc(C(N)=O)c1N)C(C(=O)NC1CCCC1)c1ccc(N(C)C)cc1 (centres undefined) | -3% |
| CC1=NNC(=O)/C1=C\c1cn(-c2ccccc2)nc1-c1ccc(Cl)cc1 | -47.4% |
| CCc1ccc(CNC(=O)CCS(=O)(=O)Cc2ccccc2F)cc1 | 3.9% |
| CCn1ncc(Br)c1C(=O)NC1CCCCCCC1 | -9% |
| Cc1nn(-c2nc3ccccc3[nH]2)c(N)c1-c1ccccc1 | -44.1% |
| CCN(CCCNC(=O)c1c(C)cc(=O)oc1C)c1ccccc1 | 8.4% |
| C=CCNC(=O)c1ccccc1NC(=O)COc1ccccc1 | 27.8% |

| SMILES | inhibition |
| --- | --- |
| CC1CN(Cc2nc3c(c(=O)[nH]c(=O)n3C)n2CCN2CCOCC2)CC(C)O1 (centres undefined) | 7.3% |
| CC(C)=CC1C=C(C)C(C)C2C(=O)NNC(=O)C12 (centres undefined) | 10.4% |
| CCOc1ccc(NC(=O)COC(=O)Cc2ccc(S(=O)(=O)N3CCOCC3)s2)cc1 | 5.1% |
| Cc1ccc(C)c(NS(=O)(=O)c2csc(C(N)=O)c2)c1 | -9.7% |
| O=C(NNC(=S)Nc1ccccc1C(F)(F)F)C1CC1 | -0.9% |
| O=C(CCc1ccccc1)c1ccc2c(c1)OCCCO2 | -67.4% |
| Oc1[nH]c2ccccc2c1N=NC(=S)NCC1CCCO1 (centres undefined) | -1% |
| O=C(C[N+]1(CC#Cc2ccccc2)CCCCC1)c1ccccc1 | 47.4% (active) |
| CCOC(=O)Cc1ccc(NC(=O)c2ccccc2Br)cc1 | -20.3% |
| Cc1ccc(CNC(=O)Nc2ccc(OC(F)(F)F)cc2)n1C | -21.3% |
| CCCN(CC(=O)Nc1ccc(C(C)=O)cc1)CC(=O)Nc1ccccc1C | -32.2% |
| CCOc1ccc(CCNC(=O)CCC(=O)N2CCOc3ccccc32)cc1OCC | -4.6% |
| CCOC(=O)CS(=O)(=O)c1nc(-c2ccccc2)cc(C(F)(F)F)n1 | 69.2% (active) |
| Cc1cc(C(=O)COC(=O)CN(C)S(=O)(=O)c2ccc(Cl)cc2)c(C)n1CC1CCCO1 (centres undefined) | -12.3% |
| CCOC(=O)c1ccc(N2C(=O)C=CC2=O)cc1 | 80.8% (active) |
| Cc1c(CNCc2cccs2)c(C(=O)O)c(C)n1Cc1ccccc1 | 8.7% |
| Cc1cc(CNC(=O)c2cccc([N+](=O)[O-])c2)c2ccccc2n1 | 47.9% (active) |
| CCc1cc(-c2[nH]ncc2-c2ccc(OC)cc2)c(O)cc1O | 12.6% |
| O=C1c2ccccc2C(=O)C12OC2c1ccc(Cl)cc1Cl (centres undefined) | 36.6% |
| Cc1ccc(C(NC(=O)N2CCCCC2)=C(Cl)Cl)cc1F | 74% (active) |
| CCn1c(-c2ccccc2)c(C(=O)O)c2ccccc21 | -1.6% |
| COC(=O)C(Cc1ccccc1)NC(=O)CC(C)CC(=O)Nc1ccc(C)cc1 (centres undefined) | -13.8% |
